mcGAS inh – blocks mouse cGAS activity | Q8C6L5 | recombinant cGAS, Kinase-Glo ATP depletion luminescence | inhibition, % at 12.5 µM | hit rate 0.15% among 160,000 | AID 1259399;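 also: 0% = negative control wells and 100% = reference inhibitor with no enzyme activity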
Target sequence (Q8C6L5 whole entry, looked up): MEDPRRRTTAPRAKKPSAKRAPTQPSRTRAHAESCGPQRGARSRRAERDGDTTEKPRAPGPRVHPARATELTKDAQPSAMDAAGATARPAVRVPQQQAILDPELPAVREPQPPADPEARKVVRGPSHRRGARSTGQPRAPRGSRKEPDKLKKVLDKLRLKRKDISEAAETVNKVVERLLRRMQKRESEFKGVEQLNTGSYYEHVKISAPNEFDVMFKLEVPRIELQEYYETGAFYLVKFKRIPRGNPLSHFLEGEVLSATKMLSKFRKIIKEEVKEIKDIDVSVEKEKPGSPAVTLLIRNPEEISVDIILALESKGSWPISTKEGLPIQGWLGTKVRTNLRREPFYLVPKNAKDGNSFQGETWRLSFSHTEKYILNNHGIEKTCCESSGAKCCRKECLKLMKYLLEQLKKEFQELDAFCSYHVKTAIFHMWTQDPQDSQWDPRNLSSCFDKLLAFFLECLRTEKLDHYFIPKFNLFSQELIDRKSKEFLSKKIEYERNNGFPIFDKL
hcGAS inh – inhibitors of human cGAS; hit rate 0.081% among 290,000; recombinant h-cGAS, ATP depletion, Kinase-Glo luminescence; AID 1259398; inhibition, % at 12.5 µM;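 also: 0% = vehicle reaction and 100% = reaction without DNA for no activity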
NPYLR7 agonist – mosquito NPYLR7 agonism; HEK293T NPYLR7/Galpha15, GCaMP6s calcium fluorescence; activation, % at 10 µM; hit rate 0.15% among 270,000; in the data active = activation above about 40%;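 also: 0% = vehicle and 100% = reference agonist at the receptor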
* = called active by the depositor; · = not tested or not shown; + = active, no number; ! = repeats disagree. Compounds with a hit are over-represented: about 0.24% of the library has one in this group of screens. Rule as the data show it, unless noted: active = inhibition above about 40%; inactive = the rest.

SMILES	mcGAS inh	hcGAS inh	NPYLR7 agonist
Cc1ccc(CN(C)C(=O)CCl)o1	6.6	3.9	-1.4
COc1ccc(S(=O)(=O)NCC2CCCN(C(=O)CSc3ccccc3)C2)cc1 (configuration not stated)	1.3	-6.9	49.7*!
NC(=O)C1CCN(C(=O)CCN(CCc2ccccc2)C(=O)c2cnccn2)CC1	·	+	6.4
N#Cc1ccccc1NC(=O)c1n[nH]c([N+](=O)[O-])c1Br	·	43.9*	-2.6
COc1cc(C=CC(=O)c2ccc(C#N)cc2)ccc1O	2.8	1.6	2.6
CCOc1cc(/C=C2/C(=N)N3C=CSC3=NC2=O)cc(Br)c1OC(=O)c1ccco1	5.0	-1.0	-1.2
COc1ccc(C(=O)N2CCN(CC(OCc3cccc(C)c3)c3ccc(Cl)cc3)CC2)cc1F (configuration not stated)	-5.3	-4.0	-0.3
CC1(C(=O)Nc2ccc(F)cc2F)CCN1C(=O)c1ccccc1CCc1ccccc1 (configuration not stated)	-3.3	-9.0	9.4
CC(C)c1ncc(C(=O)NCc2ccon2)[nH]1	·	-19.7	-1.0
O=C(c1ccc(CSc2c(F)c(F)cc(F)c2F)cc1)N1C2CCC1CC(Oc1ccc(F)cc1F)C2 (configuration not stated)	-8.5	-13.7	8.6
CC1(C(=O)Nc2ccc3c(c2)OCO3)CCN1CC1CCOC1 (configuration not stated)	0.8	2.8	-3.4
CCC(C(=O)N1CCC2(CC1)C(=O)N(CC(=O)N1CCC(Cc3ccccc3)CC1)CN2c1ccccc1)c1ccccc1 (configuration not stated)	0.6	2.1	-4.3
O=C(NCc1cccc(F)c1F)c1ccc(-c2cc(-c3cccc4c3OCCO4)[nH]n2)cc1	104.6*	-5.1	·
CCCNC(=O)NCC(=O)N(C)Cc1ccc(Br)cc1	·	-5.0	0.5
O=C(O)c1cc2c(ccc3ccccc32)oc1=O	41.8*	16.5	-6.4
Cn1ncc2c(N3CCCCC3)nc(N(CCO)Cc3ccccc3)nc21	-7.8	-6.1	0.6
COC(=O)c1ccc(C=CC(=O)c2ccc(O)c(OC)c2)cc1	43.8*	-4.2	0.4
COc1ccccc1Oc1nc2ccccn2c(=O)c1/C=C(\C#N)c1nc2ccccc2s1	-4.6	-8.7	64.6*
O=c1[nH]c(SCCO)nc2sc3c(c12)CCCC3	-5.5	-1.0	40.4*
O=C(c1cnccn1)N1CCc2[nH]c3c(Cl)cc(Cl)cc3c2C1	21.8	17.6	3.4
Cc1ccc(-c2ccc(CCC(=O)NCc3cccs3)n2-c2ccc(CC#N)cc2)c(C)c1	-10.1	-5.0	-2.2
COc1ccccc1C/C(C)=C/C(=O)N(Cc1cccnc1)C(C)C	·	-10.8	2.2
CN(CC12CC3CC(CC(C3)C1)C2)C(=O)CCc1ccc(=O)[nH]n1	-7.4	-14.0	·
COc1ccc(/C=C2/SC(=S)N(CC(=O)O)C2=O)cc1OC	-2.7	-2.3	-1.6
O=C(NCc1ccccn1)c1csc(COc2cccc(F)c2)n1	-8.2	-5.5	2.6
SMILES	mcGAS inh	hcGAS inh	NPYLR7 agonist
CCOCCCn1c(SCc2ccc(SC)cc2)nc2cc(S(=O)(=O)N3CCOCC3)ccc21	-3.9	-4.8	12.0
Cc1csc(C(C#N)C(=O)c2cn(CC(=O)C(C)(C)C)nn2)n1 (configuration not stated)	-6.8	45.2*	-1.5
Cc1cnc(C(=O)OCC(=O)C(C#N)c2nc(C)cs2)cn1 (configuration not stated)	·	-7.4	0.7
COc1ccc(/C=C2\Oc3c4c(cc(C)c3C2=O)OCN(C2CC2)C4)cc1OC	-8.2	-5.7	1.1
CC(C)N1C(=O)SC(=Cc2ccc(N3CCCCC3)o2)C1=O	-5.7	-6.2	10.5
CCOC(=O)Cc1cnc(C)[nH]c1=O	-2.1	-2.7	3.6
O=C(O)C1C2CC3C1C(=O)Oc1ccc(Br)cc1C1c4sc(=O)[nH]c4SC2C13 (configuration not stated)	41.4*	-0.9	12.6
CN(c1ccccc1)S(=O)(=O)c1cccc(NS(=O)(=O)c2cc(Cl)ccc2Cl)c1	·	-0.6	-9.7
O=C1/C(=C/c2csnn2)COc2c1ccc(Cl)c2Cl	·	-6.6	-2.2
COc1ccc2cc(C(=O)C3CCCN(C(=O)c4ccoc4C)C3)ccc2c1 (configuration not stated)	·	-6.9	9.7
Cc1cc2nc3c(=O)[nH]c(=O)nc-3n(C)c2cc1C=O	·	-5.2	-1.1
O=C1/C(=C/c2cccc(Cl)c2)Oc2c1ccc(O)c2CN1CCN(CCO)CC1	12.3	15.0	50.4*
O=C(NCCN1CCCCC1)c1cc2n(n1)CCN(Cc1cccc(C(F)(F)F)c1)C2=O	46.5*	6.8	-6.1
Cc1nc2ccccc2c(=O)n1NC(=S)NC(=O)c1ccc(Br)cc1	·	-6.2	-0.8
CC(C)N1CCc2c(sc(NC(=O)c3ccnn3C)c2-c2nc3ccccc3s2)C1	-2.8	-0.7	·
COCCOc1ccc(NC(=O)N(C)C(C)C2(C)CC2)cn1 (configuration not stated)	-15.4	-6.7	134.0*
COc1ccc(C(=O)Nc2c(N)nc(SCc3ccc(C)cc3)[nH]c2=O)cc1OC	-7.0	-8.4	2.4
CC(C)Cc1nc(N2CCN(C(=O)c3ccccc3Br)CC2)c2c(-c3cccc(C(F)(F)F)c3)noc2n1	-8.8	-8.7	23.3
CC(=O)N1CCc2c(sc(NC(=O)C3=COCCO3)c2-c2nc3ccccc3s2)C1	·	-4.0	3.0
O=[N+]([O-])c1c[n+]([O-])n(-c2ccc3c(c2)OCCO3)n1	-7.6	-1.5	1.9
O=C1NC(=S)S/C1=C/c1cccc(O)c1	·	-4.3	-1.6
O=C1N=c2ccccc2=C1c1sc(=O)[nH]c1O	63.3*	6.1	-8.2
CCN(CC)CCCC(C)NC(=O)c1cc(-c2ccc(OC)cc2)nc2cc(-c3ccccc3)nn12 (configuration not stated)	90.5*	91.2*	11.8
CCc1ccc(/C=C2\Oc3c(ccc4c3CN(C3CCS(=O)(=O)C3)CO4)C2=O)cc1 (configuration not stated)	-0.8	0.3	66.2*
CC(=O)C1=NN(c2ccccc2)C2C(=O)N(c3ccc(Br)cc3)C(=O)C12 (configuration not stated)	-2.6	-0.1	5.3
SMILES	mcGAS inh	hcGAS inh	NPYLR7 agonist
O=C(/C=C/c1cccc([N+](=O)[O-])c1)n1cnc2ccccc21	41.9*	-1.8	3.7
O=C1OC(c2ccc(N3CCCC3=O)cc2)=NC1=Cc1cccs1	-6.1	-5.0	8.1
CCN(CC)S(=O)(=O)c1ccc(C(=O)Oc2coc(CSc3nc(C)cs3)cc2=O)cc1	-4.6	-7.8	17.9
O=S(=O)(c1ccccc1)c1ccccc1Nc1ccccc1	·	77.9*	-0.3
O=C1CSC(c2ccc(C(F)(F)F)cc2)N1CC(O)c1ccccc1 (configuration not stated)	-5.2	-4.6	4.6
FC(F)(F)c1nc2ccccc2[nH]1	-2.1	-3.6	-1.0
NS(=O)(=O)c1ccc2[nH]c(=O)c3n[nH]c(=O)n3c2c1	·	3.8	11.2
O=C(O)c1ccc2c(c1)C1C=CCC1C(c1ccc(Br)cc1)N2 (configuration not stated)	100.3*	76.7*	-7.2

Source: PubChem BioAssay (Fisher Drug Discovery Resource Center)
